Rows were chosen to be rich in hits. Some 3.4% of all compounds tested hit in one or more screens of this group.
FBW7 act: human FBW7 E3 ligase activation, primary screen | AlphaScreen FBW7–phospho-cyclin E peptide binding, activator screen | normalized activity (activation), % at 26.1 µM | 0.13% of 650,000 active; in the data active = normalized activity above about 1.9%;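 also: purified mutant Fbw7 with reduced substrate affinity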
TEAD-YAP inh: TEAD-YAP interaction inhibition; HEK-TIYL cells, TEAD-Gal4/YAP UAS-luciferase luminescence; inhibition, % at 9.12 µM; 1.4% of 640,000 active; AID 1259422; in the data active = inhibition above about 32%
MITF inh: human MITF inhibition, primary screen; O75030; AlphaScreen MITF homodimerization, bead proximity signal; inhibition, % at 2.6 µM; 0.91% of 650,000 active; AID 1259374; in the data active = inhibition above about 50%
Target sequence (O75030 whole entry, looked up): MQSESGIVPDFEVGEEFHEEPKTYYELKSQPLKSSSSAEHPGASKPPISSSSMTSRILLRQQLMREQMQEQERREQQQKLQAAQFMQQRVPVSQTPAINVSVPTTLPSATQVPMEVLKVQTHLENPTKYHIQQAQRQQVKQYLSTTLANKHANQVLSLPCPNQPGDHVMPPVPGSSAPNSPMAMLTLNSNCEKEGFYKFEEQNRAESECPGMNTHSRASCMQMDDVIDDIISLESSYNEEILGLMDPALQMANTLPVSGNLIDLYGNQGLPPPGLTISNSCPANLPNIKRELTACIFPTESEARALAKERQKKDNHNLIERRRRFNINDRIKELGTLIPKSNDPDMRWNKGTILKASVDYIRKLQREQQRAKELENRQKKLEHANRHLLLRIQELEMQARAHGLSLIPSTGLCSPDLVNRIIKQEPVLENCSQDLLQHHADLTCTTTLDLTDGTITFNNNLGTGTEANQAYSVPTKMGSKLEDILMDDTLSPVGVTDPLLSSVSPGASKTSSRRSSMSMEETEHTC
GPR151 ag: human GPR151 activation. Q8TDV0. PathHunter beta-arrestin GPR151 cells, luminescence. AID 1508602. 1% of 650,000 active. activation, % at 11.2 µM; in the data active = activation above about 4.9%
Large screens that a line does not name were inactive; ! = a repeat was not active.

CC(=O)Oc1cccc(N2Cc3ccccc3C2=O)c1	TEAD-YAP inh 73.0
O=[N+]([O-])c1cc(Br)c(Nc2ccccc2)c([N+](=O)[O-])c1	TEAD-YAP inh 40
COc1cccc(C(=O)Nc2nn3c(-c4ccc(C)cc4)nnc3s2)c1	none
CCc1nnc(NS(=O)(=O)c2ccc(NC(=S)NC(=O)c3ccccc3)cc2)s1	FBW7 act 2.9
Cc1c(Cl)c([N+](=O)[O-])nn1CC(=O)N1CCCCCC1	none
Cc1cc(/C=N\Nc2ccc([N+](=O)[O-])cn2)c(C)n1-c1ccccc1F	none
O=C(NCc1nc2ccccc2[nH]1)c1ccc2nc(-c3ccc(N4CCOCC4)nc3)sc2c1	FBW7 act 6.9
Cc1ccc(N2CC(NC(=O)c3ccccc3C(F)(F)F)CC2=O)cc1C (centres undefined)	none
Cc1nc(N=Nc2ccc(S(=O)(=O)O)cc2S(=O)(=O)O)c(COP(=O)(O)O)c(C=O)c1O	MITF inh 75!
Cc1cccc(NC(=O)c2ccc(CN3CCc4ccccc4C3)cc2)c1	TEAD-YAP inh 36
Cc1cc(NC(=O)c2ccco2)ncc1NC(=O)c1cccc(F)c1	none
O=C1c2ccccc2-c2onc3c(N4CCOCC4)cc(NCCN4CCCC4)c1c23	MITF inh 60.6
CCc1ccc(/C(C)=N/N=C(N)N)cc1	TEAD-YAP inh 35
FC(F)(F)C1=Nc2cccc3cccc(c23)N1	MITF inh 114
COc1cc(C(=O)N/N=C(\C)c2ccco2)cc(OC)c1OC	TEAD-YAP inh 53
CCOc1ccc(C(=O)Nc2ccc(OC)c(Cl)c2)cc1Br	none
C(=N\Nc1nc(-c2ccc3c(c2)OCCO3)cs1)/c1ccc2c(c1)OCO2	none
COc1ccc(-c2noc(CCC(=O)N3CCN(c4ccc(C(C)=O)cc4)CC3)n2)cc1	none
Cc1ccc(-c2nc(CS(=O)CC(=O)NCC3CCCO3)c(C)o2)cc1 (centres undefined)	FBW7 act 1.9
c1ccc(Cn2c(C3COc4ccccc4O3)nc3ncc(-c4ccncc4)cc32)cc1 (centres undefined)	TEAD-YAP inh 47
Cc1ccc(N=Cc2ccccc2O)cc1F	none
O=CN(C(=O)c1ccccc1)c1ccccc1NC(=O)c1ccccc1	none
O=C(O)c1ccc2c(c1)C1C=CCC1C(c1cccc([N+](=O)[O-])c1)N2 (centres undefined)	MITF inh 83
O=C(Nc1ccc(Cl)cc1)c1nn2c(C(F)(F)F)cc(-c3ccc(Cl)cc3)nc2c1Cl	none
O=C(Nc1nc2ccccc2s1)c1ccc(C(=O)c2ccccc2)o1	TEAD-YAP inh 36
Oc1c(C(c2cccnc2)N2CCCCC2)ccc2cccnc12 (centres undefined)	MITF inh 92
COC(=O)c1ccc(OCCOCCOc2cccc3ccc(C)nc23)cc1	none
Cc1nc2ccc(C(=O)N/N=C/c3cc([N+](=O)[O-])ccc3O)cc2[nH]1	FBW7 act 1.9, MITF inh 92
OC[C@@H]1CCCN1c1ccnc2c(-c3cc4ccccc4o3)cnn12	TEAD-YAP inh 44
CCC(C(=O)Nc1cc(C)on1)(C(F)(F)F)C(F)(F)F	none
NS(=O)(=O)c1cc(C(=O)NCCOc2ccc(Cl)cc2)c(Cl)cc1Cl	TEAD-YAP inh 36.7
Cc1cc(C)nc(N/N=C/c2cc([N+](=O)[O-])ccc2O)n1	none
Cc1cnc(Nc2ccc(N3CCOCC3)cc2)nc1Nc1ccccc1	TEAD-YAP inh 63.4
COC(=O)c1ccc(C2CC(=O)N3C(=C2C#N)SCC3(O)c2ccc(C)cc2)cc1 (centres undefined)	TEAD-YAP inh 49.0
CCOc1ccc(/C=N/NC(=O)c2ccoc2C)cc1	TEAD-YAP inh 37.8
CC(C)=CCN1CCN(Cc2cccc(OCCO)c2)CC1CCO (centres undefined)	none
CCCCNC(=O)/C(=C\c1cccc([N+](=O)[O-])c1)NC(=O)c1ccc(C)cc1	none
COc1ccc(Nc2nc(-c3ccccn3)cs2)cc1	TEAD-YAP inh 43
OCCNc1nc(-c2ccc(N3CCOCC3)nc2)nc2c1ncn2-c1ccsc1	TEAD-YAP inh 34
CCCCOc1ccccc1C(=O)NNC(=S)NC(C)=O	none
COC(=O)c1sccc1NC(=S)Nc1ccc([N+](=O)[O-])cc1OC	none
O=C1[C@@H]2CCCN2C(=O)[C@H]2CN(Cc3cnn(-c4ccccc4Cl)c3)CCN12	none
CC1=C/C(=N/Nc2nc3ccccc3[nH]2)CC(C)(C)C1	none
Cc1cc(C(=O)CCl)c(C)n1Cc1ccco1	none
CC(=O)Nc1ccc(C(=O)OCc2ccc(Oc3ccc([N+](=O)[O-])cc3)cc2)cc1	none
CCNc1nc(NC(C)CC)nc(ON=C(C)C)n1 (centres undefined)	TEAD-YAP inh 35.9
COC(=O)c1cn2c(=O)c3ccccc3nc2c2ccccc12	none
Cc1sc(NC(=O)c2ccc(Cl)s2)c(C(N)=O)c1C	none

Screens as filed in PubChem BioAssay.
